Sampled rows, rich in hits. Any-hit rate of the full collection: about 2.6%.
Cruzain inh noDet: qHTS Assay for Promiscuous and Specific Inhibitors of Cruzain (without detergent); Cruzipain (Trypanosoma cruzi), P25779; purified cruzain, Z-FR-AMC fluorescence, no detergent; Potency, µM, for inactives: max response, negative = inhibition, most hits filed as inhibitors; 2.3% of 200,000 active; AID 1476, 2009;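 also: plate controls were enzyme without inhibitor for no effect and buffer without enzyme for full effect; nearly all actives have a fitted effect of over 40% in size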
Target sequence (P25779 123-467 limits assumed): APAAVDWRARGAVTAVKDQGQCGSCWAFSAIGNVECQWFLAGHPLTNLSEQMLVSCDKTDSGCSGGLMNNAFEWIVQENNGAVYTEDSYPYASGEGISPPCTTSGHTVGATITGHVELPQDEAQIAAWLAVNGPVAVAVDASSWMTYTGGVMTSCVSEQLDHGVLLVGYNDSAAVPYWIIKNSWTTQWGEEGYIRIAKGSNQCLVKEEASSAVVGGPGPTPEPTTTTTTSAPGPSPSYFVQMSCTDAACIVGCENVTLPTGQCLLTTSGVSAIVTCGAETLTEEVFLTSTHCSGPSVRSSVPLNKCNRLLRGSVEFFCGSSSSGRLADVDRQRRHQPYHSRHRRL
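Detergent-free condition (0.00005% Triton X-100) in acetate buffer pH 5.5 with DTT. 1.5 nM enzyme and compound were pre-mixed 15 min, then 2 uM Z-FR-AMC substrate added; reaction progress from fluorescence change between first and third reads (60 s).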
Cruzain Triton: qHTS Assay for Promiscuous and Specific Inhibitors of Cruzain (with detergent) | AID 1478, 2009 | Potency, µM, inactives show max response, negative = inhibition, most hits filed as inhibitors | Cruzipain (Trypanosoma cruzi), P25779 | 0.43% of 200,000 active | purified cruzain, Z-FR-AMC fluorescence, 0.01% Triton;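 also: plate controls were neutral wells for no effect and buffer without enzyme for full effect; nearly all actives have a fitted effect of over 40% in size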
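Cruzain (1.5 nM) preincubated 15 min at RT with compound in 100 mM sodium acetate pH 5.5, 5 mM DTT, 0.01% Triton X-100. Reaction started with 2 uM Z-FR-AMC; AMC fluorescence (ex 360/em 450 nm) change over 60 s gave rate.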
* = called active by the depositor. Calls follow the shape of the dose curve; as a rule, active = well fitted curve in the direction sought with a large enough effect; inconclusive = small, poorly fitted or top-dose-only effect, or another doubt; inactive = no such curve, though single readings can be large; an effect the other way counts as inactive or inconclusive. Potency is read from the fitted curve at half-maximal effect.

Clc1ccccc1-c1nnc(COc2ccccc2)o1 was read as Cruzain inh noDet -0.7% and Cruzain Triton -7.8%.
COc1ccc2c(c1)c1c(c(=O)n(-c3ccccc3C)c(=O)n1CC(=O)NCc1ccc(C)cc1)n2C was read as Cruzain inh noDet inconclusive and Cruzain Triton -4.5%.
For CCOC(=O)N/N=C/c1c(C)nn(-c2ccccc2Cl)c1Cl the results were Cruzain inh noDet -1.7% and Cruzain Triton -3.6%.
Screening CC[n+]1c(/C=C/C=C/N(C(C)=O)c2ccccc2)sc2ccccc21 returned Cruzain inh noDet 20µM* and Cruzain Triton -3.6%.
For O=C(COC(=O)c1ccc(Sc2ccccc2)c([N+](=O)[O-])c1)NC1CCCc2ccccc21 (stereo not given) the results were Cruzain inh noDet 12.6µM* and Cruzain Triton 1.7%.
For Cc1ccc(C(C)C)c(OC(C)C(=O)NCC2(N(C)C)CCCCC2)c1 (stereo not given) the results were Cruzain inh noDet -11.6% and Cruzain Triton 4.6%.
Screening Cc1nc2ccc(NC(=O)N3CCCCC3)cc2nc1C returned Cruzain inh noDet -13.5% and Cruzain Triton -4.3%.
Screening CC(=O)c1cccc(NC(=O)CN2C(=O)c3ccccc3Sc3ncccc32)c1 returned Cruzain inh noDet -15.8% and Cruzain Triton -4.8%.
COc1ccc(OC)c(NS(=O)(=O)c2ccc(N3CCCCS3(=O)=O)cc2)c1 was read as Cruzain inh noDet 0.6% and Cruzain Triton -0.3%.
OCCN(CCO)c1ncnc2c1sc1nc(N3CCOCC3)c3c(c12)CCCC3 was read as Cruzain inh noDet inconclusive and Cruzain Triton -11.3%.
Screening CN(Cc1ccccc1)S(=O)(=O)c1ccc(NC(=S)NC(=O)C2CCCC2)cc1 returned Cruzain inh noDet 2.51µM* and Cruzain Triton -3.1%.
Cc1ccc(Cn2c(SCC(=O)NCc3ccc(Cl)cc3)nc3ccsc3c2=O)cc1 was read as Cruzain inh noDet 6.5% and Cruzain Triton 3.1%.
O=C(Nc1ccc(N2CCCC2)cc1)c1ccc2ccccc2c1 was read as Cruzain inh noDet 15.8µM* and Cruzain Triton -23.3%.
Screening O[C@@H](COc1cccc2ccccc12)CN1CCOCC1 returned Cruzain inh noDet 1.6% and Cruzain Triton 2.3%.
`CCc1ccc(-c2csc3[n+]2CCN3C(C)=O)cc1` gave Cruzain inh noDet -21.4% and Cruzain Triton 17.8µM*.
Screening [N-]=[N+]=CC(=O)COC(=O)c1ccccc1 returned Cruzain inh noDet -13.6% and Cruzain Triton -2.2%.
Cn1nc(-c2ccccc2)c(CSc2ccccc2Cl)c1Cl was read as Cruzain inh noDet -0.3% and Cruzain Triton 2.7%.
For OC[C@@H](O)[C@@H](O)CCc1ccccc1 the results were Cruzain inh noDet -0.7% and Cruzain Triton 3.5%.
CCOC(=O)c1sc(-c2ccccc2)cc1NC(=O)Nc1ccc([N+](=O)[O-])cc1 was read as Cruzain inh noDet 10µM* and Cruzain Triton -2.9%.
Screening N#C/C(=C\c1ccc(-c2cccc(Cl)c2)o1)C(=O)Nc1cccc2cccnc12 returned Cruzain inh noDet 3.16µM* and Cruzain Triton -0.3%.
`Cc1nn(-c2ccccc2)c(Cl)c1/C=N/Nc1ccc(S(=O)(=O)Nc2ccccc2C(=O)O)cc1[N+](=O)[O-]` gave Cruzain inh noDet inconclusive and Cruzain Triton 14.1µM*.
`O=C(Cc1ccccc1)NNC(=O)Nc1ccc(Cl)c(Cl)c1` gave Cruzain inh noDet -0.6% and Cruzain Triton 0.1%.
For CC1CCN(S(=O)(=O)c2ccc3c(c2)N(CC(=O)NC(C)c2ccccc2)C(=O)CS3)CC1 (stereo not given) the results were Cruzain inh noDet 4.0% and Cruzain Triton -3.6%.
O=C(Cn1c(=O)n(Cc2ccco2)c(=O)c2c3c(sc21)CCCCC3)c1ccccc1 was read as Cruzain inh noDet 25.1µM* and Cruzain Triton -7.9%.
`O=C(CSc1ncc2c(n1)-c1cc(Cl)ccc1N(Cc1ccccc1)S2(=O)=O)Nc1ccc(F)cc1F` gave Cruzain inh noDet -15.1% and Cruzain Triton -0.2%.
Screening CC(C)Sc1cc(N2CCOCC2)nc(-c2ccccc2)n1 returned Cruzain inh noDet -8.3% and Cruzain Triton -4.9%.
Screening COc1ccc(Nc2ccc3cc(S(=O)(=O)N4CCCC4)ccc3n2)cc1Cl returned Cruzain inh noDet 25.1µM* and Cruzain Triton -3.5%.
CS(=O)(=O)N1CCN(c2nc(-c3ccc(F)cc3)cs2)CC1 was read as Cruzain inh noDet -1.4% and Cruzain Triton -2.2%.
Screening Cc1nnc(OC(C)C)c2nn(-c3ccccc3F)c(C)c12 returned Cruzain inh noDet 2.4% and Cruzain Triton 5.1%.
`CCCNc1nc(N2CCOCC2)nc(N2CCOCC2)n1` gave Cruzain inh noDet 3.7% and Cruzain Triton 2.7%.
`O=C(NCCCN1CCN(c2ccccc2F)CC1)c1nnc(Cc2ccc(Cl)cc2Cl)o1` gave Cruzain inh noDet 7.9% and Cruzain Triton -2.4%.
CCC1CN(C(=O)C2CCN(S(=O)(=O)c3c(C)noc3/C=C/c3ccccc3F)CC2)c2cc(Cl)ccc2O1 (stereo not given) was read as Cruzain inh noDet 3.16µM* and Cruzain Triton -2.5%.
`CCNC(=O)CN1C(=O)NC2(CCCCCC2)C1=O` gave Cruzain inh noDet 5.0% and Cruzain Triton 5.1%.
For COc1cc(CNc2cccc(F)c2)cc(Br)c1O the results were Cruzain inh noDet 25.1µM* and Cruzain Triton -5.4%.
COc1ccccc1-c1cc(C(=O)Nc2cc(Cl)ccc2O)no1 was read as Cruzain inh noDet -13.3% and Cruzain Triton -3.2%.
Screening CC(C)C(=O)Nc1ccc2nc(SCC(=O)N3CCCC3)sc2c1 returned Cruzain inh noDet -6.3% and Cruzain Triton -3.6%.
`O=C(Nc1ncc(Cc2cccc(Cl)c2Cl)s1)c1ccc([N+](=O)[O-])cc1` gave Cruzain inh noDet -22.2% and Cruzain Triton 3.5%.
For CCc1cccc(OCC(=O)Nc2ccc(S(=O)(=O)Nc3cc(C)nc(C)n3)cc2)c1 the results were Cruzain inh noDet inconclusive and Cruzain Triton -4.2%.
Screening Cc1ccc(OCc2nc(-c3ccc(-n4cccc4)cc3)no2)cc1C returned Cruzain inh noDet 25.1µM* and Cruzain Triton 4.3%.
For CCn1c2c(c(=O)n3ncc(C(=O)N4CCN(c5ccc(Cl)cc5)CC4)c13)CN(Cc1ccc(OC)cc1)CC2 the results were Cruzain inh noDet inconclusive and Cruzain Triton -6.7%.
`COc1ccc(NC(=S)c2ccc(N(C)C)cc2)cc1` gave Cruzain inh noDet 7.8% and Cruzain Triton -4.2%.
For COCCCNC(=O)C(Cc1ccccc1)NS(=O)(=O)c1ccc2c(c1)c(=O)n(C)c(=O)n2C (stereo not given) the results were Cruzain inh noDet -8.1% and Cruzain Triton 1.4%.
For COc1ccc(-c2cc([C@H](O)C3CCCCN3)c3ccccc3n2)cc1 (stereo not given in full) the results were Cruzain inh noDet 7.5% and Cruzain Triton 3.2%.
